Reference: PubChem BioAssay AID1851 (National Center for Advancing Translational Sciences (NCATS), 2009)
Where “and” joins values, the source holds several entries; their conditions need not be identical. Identical values can stand only once. About 2,600 (16%) of roughly 16,000 compounds were called active. Not shown: some 20% with an inconclusive outcome. Calls follow the shape of the dose curve; as a rule, active = well fitted curve in the direction sought with a large enough effect; inconclusive = small, poorly fitted or top-dose-only effect, or effect the other way; inactive = no such curve, though single readings can be large or run the other way. A selection follows. Square brackets hold non-standard residues; d marks the D form. Peptide text beside a SMILES is read from it. * marks the point of attachment. ξ: configuration not given here. Cbz = O=C(OCc1ccccc1)*; OBn = c1ccc(CO*)cc1; ξP = O=C(O)C1CCCN1

biological target: Cytochrome P450 2D6 (Homo sapiens) (UniProt P10635); assay: Cytochrome panel assay with activity outcomes; conditions: recombinant CYP, pro-luciferin dealkylation, luminescence, p450-cyp2d6; series mostly up to 57.1 µM; activity, negative = inhibition: at the top concentration
Sequence (P10635 whole entry, looked up): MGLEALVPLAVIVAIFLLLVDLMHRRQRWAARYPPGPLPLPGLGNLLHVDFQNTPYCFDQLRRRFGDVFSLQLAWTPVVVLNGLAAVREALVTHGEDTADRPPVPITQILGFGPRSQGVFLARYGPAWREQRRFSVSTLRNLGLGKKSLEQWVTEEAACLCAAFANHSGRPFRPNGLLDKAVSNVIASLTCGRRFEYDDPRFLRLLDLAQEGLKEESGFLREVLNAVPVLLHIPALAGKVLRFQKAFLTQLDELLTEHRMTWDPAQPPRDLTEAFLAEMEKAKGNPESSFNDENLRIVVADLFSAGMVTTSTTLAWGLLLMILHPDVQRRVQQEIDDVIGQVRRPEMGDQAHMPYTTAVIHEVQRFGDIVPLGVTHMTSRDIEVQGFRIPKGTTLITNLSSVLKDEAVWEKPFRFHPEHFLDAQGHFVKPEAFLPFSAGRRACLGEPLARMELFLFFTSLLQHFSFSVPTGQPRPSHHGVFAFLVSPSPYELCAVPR
% is scaled to controls: 0 for no effect and ±100 for the full control effect.

Compound	activity, negative = inhibition	AC50
Cc1cc2nc([C@H](C)C(=O)c3ccc(Cl)cc3)c(=O)[nH]c2cc1C	-4.99% [at 11.4 µM] (inactive)	
CCNc1ncc2nc(-c3ccccc3)c(=O)n(Cc3cccs3)c2n1	-15.8% (inactive)	
O=C(Nc1ncc(Cc2ccccc2)s1)C1COc2ccccc2O1 (stereo not given)	24.8% (inactive)	
Nc1nc2c(C(=O)NCc3cccs3)nnn2c2cccc(Cl)c12	6.61% [at 11.4 µM] (inactive)	
O=c1[nH]ncn2cccc12	1.89% (inactive)	
CC1(C)CC(=O)c2c(Cc3ccccc3)n[nH]c2C1	10.2% (inactive)	
COc1ccc(-c2c(C)oc3c(CN4CCN(CCO)CC4)c(O)ccc3c2=O)cc1OC	-0.103% (inactive)	
COC(=O)N1CCC2(CCCN(c3ccc(-c4ccccc4)cc3)C2)CC1	-3.96% (inactive)	
O=c1ncn(-c2ccccc2F)c2ncccc12	23.3% (inactive)	
COc1ccccc1CN1CCCC2(CCN(C(=O)c3ccncc3)CC2)C1		3.16 µM (active)
CC(C)(C)C(=O)Nc1ccnc(-c2cccnc2)n1	15.9% (inactive)	
CCOC(=O)c1ccc(N2C(=O)CC(Nc3ccc(CCO)cc3)C2=O)cc1 (stereo not given)	-5.73% (inactive)	
COc1cc(Br)c(C(C)NC(=O)c2cccc(Br)c2)cc1OC (stereo not given)	-16.8% (inactive)	
COCCNc1nc(-c2ccccc2CN(C)C)nc2ccccc12		12.6 µM (active)
CCOC(=O)c1c(NC(=O)/C=C/c2ccc3c(c2)OCO3)sc(C)c1CC	-4.86% (inactive)	
CSC1(SC2=NCCN2)SC2(NCCN2)S1		3.98 µM (active)
CC(=O)NC(NC(C)=O)c1ccc(Br)cc1	1.99% (inactive)	
CC(C)n1c(=O)c2c(O)cc(=O)oc2c2ccccc21	-10.6% (inactive)	
O=C(NCc1ccc(F)cc1)C1CCN(S(=O)(=O)N2CCCCC2)CC1	-7.67% (inactive)	
O=C(CCCn1c(=S)[nH]c2cc3c(cc2c1=O)OCO3)N1CCN(c2ncccn2)CC1		5.01 µM (active)
O=C(CNC(=O)c1ccco1)OC(C(=O)c1ccccc1)c1ccccc1 (stereo not given)	-7.29% (inactive)	
CC12CCC(C(=O)Nc3ccccc3Br)(C/C1=N\O)C2(C)C (stereo not given)	8.66% (inactive)	

Compound	activity, negative = inhibition	AC50
CSCC[C@@H]1NC(=O)C/C=C\[C@@H](C)COC(=O)[C@H](C)COC1=O	10.5% [at 11.4 µM] (inactive)	
CC(NC(=O)c1ccc(Cl)cc1)c1nnc(SCc2ccc([N+](=O)[O-])cc2)n1C (stereo not given)	-14.9% (inactive)	
O=C(NNC(=S)Nc1ccccc1)c1ccco1	0.149% (inactive)	
O=[N+]([O-])c1cccc2c[nH]nc12	18.5% (inactive)	
CC(=O)c1cc(C#N)c(Oc2ccc(F)cc2)nc1C	8.22% (inactive)	
O=C(NCC1COc2ccccc2O1)C1C2C=CC3(CN(Cc4cccs4)C(=O)C13)O2 (stereo not given)		14.1 µM (active)
O=C(CCOc1ccccc1)Nc1ccccc1	21.3% (inactive)	
CC1CC(C)CN(CCCNC(=O)C2CCCN(c3nnc(N4CCCC4=O)s3)C2)C1 (stereo not given)	-18.7% (inactive)	
COCCNC(=O)c1onc(CSc2ccccc2F)c1C(=O)O	-3.48% (inactive)	
Cc1nn(Cc2c(F)c(F)c(F)c(F)c2F)c(C)c1NC(=O)c1cccc(COc2ccc(Cl)cc2)c1	-24.2% (inactive)	
CN1C2C=C(N(CCc3c[nH]c4ccccc34)C(=O)c3ccc(Cl)cc3)CC1CC2 (stereo not given)		0.398 µM (active)
O=C(Nc1ccccc1[N+](=O)[O-])C1C(c2ccccc2)=C1c1ccccc1	15.3% (inactive)	
Cn1c(=O)c(-c2ccccc2)nc2cnc(Oc3ccccc3)nc21	-7.05% (inactive)	
O=C(O)[C@H](Cc1ccc(O)c([N+](=O)[O-])c1)N1C(=O)c2ccccc2C1=O	6.61% [at 11.4 µM] (inactive)	
Cc1nc2cnc(N3CCNCC3)nc2n(Cc2ccc(F)cc2)c1=O	-15.6% (inactive)	
O=C(CNC(=O)OCc1ccccc1)NCC(=O)N1CCCC1C(=O)OCc1ccccc1 (stereo not drawn) (Cbz-Gly-Gly-[ξP]-OBn)	-22.2% (inactive)	
O=C(NCCO)c1cc2c(s1)CCC2	23.4% (inactive)	
Cc1cc(=Nc2ccc3c(c2)c(N)cc(C)[n+]3C)nc(N)n1C	2.81% [at 11.4 µM] (inactive)	
COc1ccccc1CNc1ccnc(-c2ccoc2)n1		15.8 µM (active)
CCN1C(=O)[C@H]2[C@H]3[C@H](O)[C@H](O)C/C(=N/O[C@@H](C)c4cn([C@H](CO)Cc5ccccc5)nn4)[C@@H]3CC[C@@H]2C1=O	6.53% [at 11.4 µM] (inactive) and -9.99% [at 11.4 µM] (inactive)	
COc1cccc(CNC(=O)C2CCN(S(=O)(=O)N3CCCCC3)CC2)c1	-15.4% (inactive)	
CC(=O)N1CCC[C@@]2(CCN(Cc3nccs3)C2)C1	2.01% (inactive)	

Compound	activity, negative = inhibition	AC50
O=C1c2ccc3c4c(ccc(c24)C(=O)N1c1ccc2ccccc2c1)CC3	-2.14% (inactive)	
COc1cccc(-c2nc(NCc3cccs3)c3ccccc3n2)c1		12.6 µM (active)
Cc1ccc(C)c(N2CCN(C(=O)c3ccc4nc(-c5ccco5)c(-c5ccco5)nc4c3)CC2)c1		3.16 µM (active)
Nc1ncnc2c1ncn2[C@H]1O[C@@H](C(=O)O)[C@@H](O)[C@H]1O	2.66% [at 11.4 µM] (inactive)	
CCn1c(=O)c2c(O)cc(=O)oc2c2ccccc21	9.72% (inactive)	
COC(=O)c1scc(C)c1NC(=O)Cc1ccccc1	-2.62% (inactive)	
CC(C)CCn1c(Oc2ccccc2Cl)nc2c1c(=O)n(C)c(=O)n2C	-16.4% (inactive)	
CCCCN(C)C(=O)c1coc(=O)c2ccccc12	23.8% (inactive)	
Cc1ccccc1NC(=O)C1CC(=O)N(c2ccc3c4c(cccc24)CC3)C1 (stereo not given)	-28% (inactive)	
Cc1ccc(-c2[nH]n3c(=O)c4c(nc3c2C)CCCC4)cc1		25.1 µM (active)
CN(C)Cc1ccc(O)c(CN(C)C)n1	2.9% [at 11.4 µM] (inactive)	
COc1ccc(-c2nc3cnc(N(C)C)nc3n(CCc3ccccc3)c2=O)cc1	1.04% (inactive)	
Cc1cccc(Cc2c(C)nc3nc(SCC(=O)NCc4ccco4)nn3c2C)c1	-28.1% (inactive)	
CC(=O)N1CCC[C@@]2(CCN(c3ccccc3)C2)C1	-6.82% (inactive)	
O=c1[nH][nH]c(C(F)(F)F)c1C=Nc1ccccc1Cl	3.6% (inactive)	
CCOC(=O)c1c(C)[nH]c(C)c1C(=O)COC(=O)c1cccc(S(=O)(=O)N(CC)CC)c1		17.8 µM (active)
CC(C)c1ccccc1S(=O)c1ccccc1C(C)(C)O (stereo not given)	-12.8% [at 11.4 µM] (inactive)	
Cc1cc(-c2c(C)[nH]n(-c3ccccc3)c2=O)n(-c2ccccc2)n1	5.39% (inactive)	
Cc1cccc2c1OCC/C2=N\NC(=O)COc1ccccc1	-6.15% (inactive)	
O=C(Nc1ccccc1)/C(=C\c1ccncc1)NC(=O)c1ccccc1	-8.98% (inactive)	
COCC(=O)N1CCC2(CCN(Cc3ccccc3OC)CC2)CC1		15.8 µM (active)
